From PubChem BioAssay (EPA / NIEHS) come the findings set out here.

Assay [1] in a line: ATG_M_61_CIS: Attagene CIS-FACTORIAL HepG2 Assay for M61 Transcription Factor (Internal Marker) (AID 2282937; active means hit-call score of the fitted dose curve at least 0.9, where 1 is the maximum; inactive means score below 0.9). To be noted: HepG2 Attagene CIS-FACTORIAL M61 internal marker reporter; actives raise or lower the signal. The method, boiled down: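 Fluorescence from labelled cDNA fragments, separated by capillary electrophoresis, quantifies reporter induction. HepG2 cells bearing transiently transfected cis-promoter MRTUs were incubated with test chemical for 24 h; DMSO defined baseline for gain/loss fitting.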

A short description of assay [2]: ATG_M_06_CIS: Attagene CIS-FACTORIAL HepG2 Assay for M06 Transcription Factor (Internal Marker) (AID 2282950; active means hit-call score of the fitted dose curve at least 0.9, where 1 is the maximum; inactive means score below 0.9). The note with it: HepG2 Attagene CIS-FACTORIAL M06 internal marker reporter; actives raise or lower the signal. The method, boiled down:
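One of many multiplexed endpoints: HepG2 reporter mRNA after 24 h dosing, detected by RT-PCR and capillary electrophoresis fluorescence; gain or loss of signal analysed against DMSO.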

Assay [3] is described as follows: ATG_PPRE_CIS: Attagene CIS-FACTORIAL HepG2 Assay for human Peroxisome Proliferator-activated Response Element (PPRE) (AID 2282958; active means hit-call score of the fitted dose curve at least 0.9, where 1 is the maximum; inactive means score below 0.9). The note with it: HepG2 PPRE cis-element reporter, Attagene transcription factor profiling; actives raise or lower the signal. In outline: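 Multiplexed reporter transcription units under cis-regulatory promoters were transfected into HepG2 cells to capture endogenous factor activity. A 24 h incubation preceded RNA isolation and fluorescent RT-PCR fragment analysis.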

A short description of assay [4]: ATG_RORE_CIS: Attagene CIS-FACTORIAL HepG2 Assay for human RAR-related Orphan Receptor Element (RORE) (AID 2282959; active means hit-call score of the fitted dose curve at least 0.9, where 1 is the maximum; inactive means score below 0.9). To be noted: HepG2 Attagene cis-factorial RORE reporter, mRNA; actives raise or lower the signal. In outline:
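Fluorescence intensity of reporter-specific cDNA fragments, separated by capillary electrophoresis, gives the signal. Source: HepG2 liver cells transiently transfected with cis-element reporters and exposed 24 h; DMSO-normalized bidirectional fit.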

Assay [5] can be described thus: ATG_TGFb_CIS: Attagene CIS-FACTORIAL HepG2 Assay for human Transforming Growth Factor (TGF) (AID 2282967; active means hit-call score of the fitted dose curve at least 0.9, where 1 is the maximum; inactive means score below 0.9). To be noted: HepG2 Attagene CIS TGFb reporter, mRNA transcription; actives raise or lower the signal. In outline: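 After a 24-hour incubation with compound, transfected HepG2 cells were lysed for RNA; reporter cDNA was amplified, fluorescently end-labeled and separated by CE. DMSO served as baseline for bidirectional fits.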

The target in assay [6] is Hepatocyte nuclear factor 4-alpha (Homo sapiens) (UniProt P41235). Kind of assay: ATG_HNF4a_TRANS: Attagene TRANS-FACTORIAL HepG2 Assay for human Hepatocyte Nuclear Factor 4 alpha (HNF4a) (AID 2282982). The note with it: HepG2 HNF4a transactivation reporter, mRNA readout. In outline:
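Transfected HepG2 reporter cells are dosed for 24 h; reporter RNA is reverse-transcribed, amplified, fluorescently labelled and HpaI-digested before CE sizing. Positive-direction fit against DMSO.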

Assay [7] in a line: ATG_M_06_TRANS: Attagene TRANS-FACTORIAL HepG2 Assay for M06 Transcription Factor (Internal Marker) (AID 2282983). To be noted: HepG2 Attagene TRANS M06 internal marker reporter. The method, boiled down: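 HepG2 cells transiently transfected with multiplexed GAL4-UAS reporter transcription units; after 24 h compound exposure, reporter mRNA measured by RT-PCR, FAM-labelled primer extension, HpaI digestion and capillary electrophoresis. Gain-of-signal fitted versus DMSO baseline; background control readout.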

The nature of assay [8]: ATG_NFI_CIS: Attagene CIS-FACTORIAL HepG2 Assay for human Nuclear Factor I (NFI) (AID 2282989; active means hit-call score of the fitted dose curve at least 0.9, where 1 is the maximum; inactive means score below 0.9). To be noted: HepG2 cis-regulatory reporter, NFI response element transcription; actives raise or lower the signal. In outline:
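Reporter transcription driven by endogenous transcription factors in HepG2 cells; 24 h treatment. Quantitation by labelled RT-PCR fragments on capillary electrophoresis, gain- or loss-of-signal relative to DMSO.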

Assay [9] deals with Retinoic acid receptor RXR-alpha (Homo sapiens) (UniProt P19793). The assay can be described thus: ATG_RXRa_TRANS: Attagene TRANS-FACTORIAL HepG2 Assay for human Retinoid X Receptor alpha (RXRa) (AID 2283012). The method, boiled down: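 HepG2 cells transiently transfected with multiplexed GAL4-UAS reporter units and chimeric NR-GAL4 fusions, dosed 24 h. Reporter mRNA measured by RT-PCR, FAM labelling, HpaI digestion and capillary electrophoresis; gain-of-signal fitted relative to DMSO baseline.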

For assay [10], the target named is human Retinoid X Receptor beta (RXRb), RXRB (gene 6257) (UniProt P28702). The assay can be described thus: ATG_RXRb_TRANS: Attagene TRANS-FACTORIAL HepG2 Assay for human Retinoid X Receptor beta (RXRb) (AID 2283013). The method, boiled down: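 HepG2 cells transiently transfected with multiplexed reporter units driven by GAL4-UAS and exogenous chimeric NR-Gal4 proteins; treated 24 h. Reporter mRNA measured by RT-PCR, 6-FAM labelling and capillary electrophoresis; gain-of-signal fitted versus DMSO baseline.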

The nature of assay [11]: ATG_EGR_CIS: Attagene CIS-FACTORIAL HepG2 Assay for human Early Growth Response 1 (EGR1) (AID 2282938; active means hit-call score of the fitted dose curve at least 0.9, where 1 is the maximum; inactive means score below 0.9). The note with it: HepG2 Attagene CIS-FACTORIAL EGR reporter mRNA; actives raise or lower the signal. The method, boiled down: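 Cell-based multiplex transcription assay: HepG2 carrying transfected cis-element reporter units, 24 h chemical treatment. Fluorescence from capillary electrophoresis of RT-PCR products gives mRNA levels; fitting is bidirectional relative to DMSO.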

The nature of assay [12]: ATG_M_19_TRANS: Attagene TRANS-FACTORIAL HepG2 Assay for M19 Transcription Factor (Internal Marker) (AID 2282974). The note with it: HepG2 Attagene TRANS-FACTORIAL M19 internal marker reporter. In outline: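 Measured here: internal-marker reporter transcript from HepG2 cells transfected with MRTUs, harvested at 24 h. cDNA PCR products were 6-FAM labelled by primer extension, cut with HpaI for 2 h at 37 C, and resolved by CE.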

Assay [13] has as its target Nuclear respiratory factor 1 (Homo sapiens) (UniProt Q16656). The assay can be described thus: ATG_NRF1_CIS: Attagene CIS-FACTORIAL HepG2 Assay for human Nuclear Respiratory Factor 1 (NRF1) Orphan Gene (AID 2282987; active means hit-call score of the fitted dose curve at least 0.9, where 1 is the maximum; inactive means score below 0.9). The note with it: HepG2 NRF1 cis-element reporter, Attagene multiplex; actives raise or lower the signal. In outline:
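Transcriptional reporter readout, one component of a 52-endpoint multiplexed HepG2 panel. Exposure 24 h; mRNA detected via RT-PCR and fluorescent capillary electrophoresis; fitting in both directions against DMSO.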

Assay [14] addresses Nuclear receptor subfamily 1 group I member 2 (Homo sapiens) (UniProt O75469). Kind of assay: ATG_PXR_TRANS: Attagene TRANS-FACTORIAL HepG2 Assay for human Pregnane X Receptor (PXR) (AID 2283008). In outline:
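Measures mRNA induction of a GAL4-UAS-driven reporter in human HepG2 cells transiently expressing PXR fused to Gal4, following 24 h treatment. DMSO served as negative control and baseline.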

The target of assay [15] is Cellular tumor antigen p53 (Homo sapiens) (UniProt P04637). The assay can be described thus: TOX21_p53_BLA_p2_ratio: Tox21 HCT-116 p53 Agonism Beta-lactamase Assay, Ratio, Phase 2 (AID 2283592). In outline:
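HCT116 cells carrying a p53-responsive beta-lactamase reporter were plated, incubated 5 h at 37C, then dosed with compounds in DMSO (217-fold dilution) for 16 h. CCF4-AM substrate was added for 2 h at room temperature; the 460/530 nm emission ratio gave gain-of-signal activity relative to DMSO.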

Assay [16] has the same target. Kind of assay: TOX21_p53_BLA_p3_ratio: Tox21 HCT-116 p53 Agonism Beta-lactamase Assay, Ratio, Phase 3 (AID 2283596). The method, boiled down: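 HCT116 p53-bla cells (4000/well) given compound in DMSO (217-fold dilution) after 5 h, incubated 16 h at 37C. CCF4-AM substrate 2 h at room temperature; 460/530 nm emission ratio, gain fitted against DMSO.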
The nature of assay [17]: TOX21_p53_BLA_p5_viability: Viability Assessment in the Tox21 HCT-116 p53 Agonism Beta-lactamase Assay, Phase 5 (AID 2283600). The method, boiled down:
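Cells were plated at 4000/well, rested 5 h at 37C, then given compounds in DMSO (217-fold dilution) for 16 h at 37C, 5% CO2. Following the CCF4-AM beta-lactamase read, CellTiter-Glo was added and luminescence was read after 30 min at room temperature.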

Assay [18] deals with Cellular tumor antigen p53 (Homo sapiens) (UniProt P04637). Kind of assay: TOX21_p53_BLA_p4_ratio: Tox21 HCT-116 p53 Agonism Beta-lactamase Assay, Ratio, Phase 4 (AID 2283601). In outline: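 Signal is the blue/green (460nm/530nm) ratio of cleaved versus uncleaved CCF4-AM substrate, read after 2 h substrate loading. Cells were HCT116 carrying the p53-responsive beta-lactamase reporter, dosed 16 h at 37C, 5% CO2; CellTiter-Glo measured in parallel.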

The target is the same in assay [19]. Kind of assay: TOX21_p53_BLA_p5_ratio: Tox21 HCT-116 p53 Agonism Beta-lactamase Assay, Ratio, Phase 5 (AID 2283599). In outline: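 Beta-lactamase reporter ratio (blue 460 nm over green 530 nm, 405 nm excitation) after 2 h CCF4-AM loading, in HCT-116 cells exposed 16 h at 37 C to compounds pinned at 217-fold dilution. Increases relative to DMSO baseline scored.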

Assay [20] is described as follows: ATG_GRE_CIS: Attagene CIS-FACTORIAL HepG2 Assay for human Glucocorticoid Response Elements (GRE) (AID 2282947; active means hit-call score of the fitted dose curve at least 0.9, where 1 is the maximum; inactive means score below 0.9). To be noted: HepG2 GRE cis-reporter, Attagene multiplex mRNA; actives raise or lower the signal. The method, boiled down:
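Assay uses human hepatoma HepG2 cells transfected with cis-promoter reporter units, exposed 24 h. mRNA from reporters detected by RT-PCR plus capillary electrophoresis; DMSO serves as negative control and baseline.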

Results filed as inconclusive are left out. Active and inactive are the calls of the source. How the source made its calls, unless noted: active means hit-call score of the fitted dose curve at least 0.9, where 1 is the maximum; inconclusive means response in the unintended direction; inactive means score below 0.9.

Retinoic acid receptor RXR-alpha (Homo sapiens), sequence (P19793 whole entry, looked up, the tested form may be a part): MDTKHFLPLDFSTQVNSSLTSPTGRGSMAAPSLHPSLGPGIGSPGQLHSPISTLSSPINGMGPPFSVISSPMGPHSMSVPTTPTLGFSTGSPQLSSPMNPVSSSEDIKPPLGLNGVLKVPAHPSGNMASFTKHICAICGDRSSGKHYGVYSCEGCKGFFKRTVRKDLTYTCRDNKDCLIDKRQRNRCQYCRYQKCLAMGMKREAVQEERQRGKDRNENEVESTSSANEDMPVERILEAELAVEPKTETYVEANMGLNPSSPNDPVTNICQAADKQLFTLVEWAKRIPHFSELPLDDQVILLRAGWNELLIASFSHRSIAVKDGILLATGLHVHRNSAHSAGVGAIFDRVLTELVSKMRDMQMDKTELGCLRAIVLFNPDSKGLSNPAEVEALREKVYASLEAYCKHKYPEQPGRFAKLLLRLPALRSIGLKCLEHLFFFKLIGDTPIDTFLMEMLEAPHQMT
human Retinoid X Receptor beta (RXRb), RXRB (gene 6257), sequence (P28702 whole entry, looked up, the tested form may be a part): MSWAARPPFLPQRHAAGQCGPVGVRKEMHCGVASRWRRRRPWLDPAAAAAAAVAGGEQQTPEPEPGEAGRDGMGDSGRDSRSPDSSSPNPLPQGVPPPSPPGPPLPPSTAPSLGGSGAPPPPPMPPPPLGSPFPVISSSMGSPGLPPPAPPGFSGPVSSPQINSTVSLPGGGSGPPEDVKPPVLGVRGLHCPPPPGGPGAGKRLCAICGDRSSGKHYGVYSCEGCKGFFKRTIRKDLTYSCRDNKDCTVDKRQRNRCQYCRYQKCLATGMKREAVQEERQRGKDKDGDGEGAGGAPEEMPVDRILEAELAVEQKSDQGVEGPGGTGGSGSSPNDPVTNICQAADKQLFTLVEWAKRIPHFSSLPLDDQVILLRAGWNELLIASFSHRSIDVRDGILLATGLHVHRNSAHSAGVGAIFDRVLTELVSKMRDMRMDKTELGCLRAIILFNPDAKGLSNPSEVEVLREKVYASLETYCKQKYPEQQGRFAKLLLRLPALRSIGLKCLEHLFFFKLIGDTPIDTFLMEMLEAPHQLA
Nuclear receptor subfamily 1 group I member 2 (Homo sapiens), sequence (O75469 whole entry, looked up, the tested form may be a part): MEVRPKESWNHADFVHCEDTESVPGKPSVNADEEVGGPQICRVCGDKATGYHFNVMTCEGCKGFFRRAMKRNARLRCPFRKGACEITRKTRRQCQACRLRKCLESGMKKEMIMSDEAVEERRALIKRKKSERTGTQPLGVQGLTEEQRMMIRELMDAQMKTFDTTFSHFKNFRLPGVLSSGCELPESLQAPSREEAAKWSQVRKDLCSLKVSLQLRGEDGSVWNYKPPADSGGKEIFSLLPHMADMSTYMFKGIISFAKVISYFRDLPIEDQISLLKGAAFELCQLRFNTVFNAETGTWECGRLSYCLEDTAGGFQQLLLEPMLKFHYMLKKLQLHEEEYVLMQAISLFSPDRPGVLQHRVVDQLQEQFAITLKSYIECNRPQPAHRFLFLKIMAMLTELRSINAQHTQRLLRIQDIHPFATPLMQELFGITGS
Nuclear respiratory factor 1 (Homo sapiens), sequence (Q16656 whole entry, looked up): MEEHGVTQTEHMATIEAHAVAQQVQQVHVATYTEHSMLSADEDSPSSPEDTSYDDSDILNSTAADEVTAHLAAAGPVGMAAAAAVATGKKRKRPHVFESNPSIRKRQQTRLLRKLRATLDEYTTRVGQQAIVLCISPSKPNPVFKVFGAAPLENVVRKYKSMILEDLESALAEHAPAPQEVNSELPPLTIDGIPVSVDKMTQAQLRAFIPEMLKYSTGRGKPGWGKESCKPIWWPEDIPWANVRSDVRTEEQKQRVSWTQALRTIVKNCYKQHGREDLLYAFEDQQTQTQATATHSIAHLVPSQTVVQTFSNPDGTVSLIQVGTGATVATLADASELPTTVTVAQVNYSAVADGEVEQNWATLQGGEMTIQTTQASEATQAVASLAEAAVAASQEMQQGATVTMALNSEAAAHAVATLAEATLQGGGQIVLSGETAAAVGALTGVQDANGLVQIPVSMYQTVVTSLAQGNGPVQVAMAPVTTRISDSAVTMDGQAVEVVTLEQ
Cellular tumor antigen p53 (Homo sapiens), sequence (P04637 whole entry, looked up): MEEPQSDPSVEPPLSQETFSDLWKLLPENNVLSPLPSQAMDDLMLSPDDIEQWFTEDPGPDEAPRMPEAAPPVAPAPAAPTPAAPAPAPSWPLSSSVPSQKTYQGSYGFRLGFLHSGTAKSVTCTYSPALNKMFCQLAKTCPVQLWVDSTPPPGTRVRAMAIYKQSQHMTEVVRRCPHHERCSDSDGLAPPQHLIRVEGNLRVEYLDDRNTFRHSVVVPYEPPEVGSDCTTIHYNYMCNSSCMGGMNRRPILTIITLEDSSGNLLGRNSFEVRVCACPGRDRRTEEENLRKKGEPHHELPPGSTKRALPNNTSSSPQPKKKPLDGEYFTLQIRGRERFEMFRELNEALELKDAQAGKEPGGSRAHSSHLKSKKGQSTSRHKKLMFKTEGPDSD
Hepatocyte nuclear factor 4-alpha (Homo sapiens), sequence (P41235 whole entry, looked up): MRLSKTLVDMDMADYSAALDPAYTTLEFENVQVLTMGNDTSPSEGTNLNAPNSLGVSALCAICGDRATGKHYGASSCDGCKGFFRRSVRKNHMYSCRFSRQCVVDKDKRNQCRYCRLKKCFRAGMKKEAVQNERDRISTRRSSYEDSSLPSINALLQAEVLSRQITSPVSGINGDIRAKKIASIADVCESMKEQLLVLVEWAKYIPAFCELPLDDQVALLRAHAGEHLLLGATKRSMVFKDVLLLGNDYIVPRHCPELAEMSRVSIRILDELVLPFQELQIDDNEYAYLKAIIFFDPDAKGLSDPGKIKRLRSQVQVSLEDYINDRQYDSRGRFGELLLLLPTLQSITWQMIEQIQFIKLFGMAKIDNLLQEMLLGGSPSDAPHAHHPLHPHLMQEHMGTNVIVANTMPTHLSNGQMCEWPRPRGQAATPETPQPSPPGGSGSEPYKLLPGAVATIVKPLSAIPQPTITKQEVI

Regarding `Nc1ccc(-c2ccc(N)c(N)c2)cc1N`, the result in [1], in [2], in [3], in assay [4], in [5] and in [6] was inactive. Further, the call in assay [7], in assay [8], in [9] and in [10] was inactive.

Consider `COC(=O)COc1ccc(Cl)cc1Cl`, for which the compound was classed as inactive in [1], in assay [11], in assay [4], in assay [5], in [12] and in assay [6]. Further, the call in assay [13], in [8], in [14], in assay [9], in [15] and in assay [16] was inactive. The outcome in assay [17] and in assay [18] was inactive.

As for `CSc1nc(N=[N+]=[N-])nc(NC(C)C)n1`, the compound was called inactive in [1], in assay [2], in assay [3], in [4], in assay [5] and in assay [12]. Also, the compound was classed as inactive in assay [13], in assay [10], in assay [19] and in assay [18]. In addition, the AC50 in assay [14] is 14 µM (active).

Consider `CC[N+](=O)[O-]`, for which the result in [1], in [11], in assay [20], in assay [3], in assay [4] and in [5] was inactive. Moreover, the call in assay [6], in assay [7], in [8], in assay [14], in assay [10] and in assay [15] was inactive. For the same compound, the result in assay [16], in assay [19], in assay [17] and in assay [18] was inactive.

For the compound `Nc1ccccc1C(=O)Oc1ccc2ccccc2c1`, the call in [1], in [11], in [20], in assay [2], in [12] and in assay [7] was inactive. Also, the call in assay [10], in assay [15], in assay [16], in assay [17] and in [18] was inactive. The half-maximal activity concentration (AC50) in assay [5] is 12 µM (active); in assay [13], 139 µM (active); in assay [14], 48.6 µM (active); in [9], 152 µM (active); in assay [19], 83.5 µM (active).
